Compound activity: PubChem BioAssay, National Center for Advancing Translational Sciences (NCATS)
PKM2 inhibitor: qHTS Assay for Inhibitors of Human Muscle isoform 2 Pyruvate Kinase; Pyruvate kinase PKM (Homo sapiens), P14618; Potency, µM (doses to about 57.5 µM), inactives show top-dose activity change, negative = inhibition, usual class: inhibitors; 260,000 compounds, 0.058% hits; purified PKM2, ATP generation, Kinase-Glo luminescence; AID 1634, 2009; active = well fitted inhibition curve with a large enough effect; note: nearly all actives have a fitted effect of over 60% in size
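Enzyme run at intermediate activity with final 0.1 mM ADP, 0.5 mM PEP (50 mM imidazole pH7.2, 50 mM KCl, 7 mM MgCl2), incubated 1 h at r.t. ATP formed read by Kinase-Glo luminescence, normalized to no-enzyme (full inhibition) and uninhibited wells.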
An asterisk follows results filed as active. Only a selection was taken, and hits are over-represented in it overall. Potency is the fitted concentration of half-maximal effect.

SMILES | PKM2 inhibitor
Clc1ccccc1Nc1nnc(-c2ccncc2)s1 | 12.6µM*
Cc1ccc(C(=O)COc2nc(C)nc3ccccc23)cc1 | 42.0%
Cc1ccc(S(=O)(=O)CCN2C=CC(C(F)(F)F)=NCC2)cc1 | 35.7%
COc1ccc(CN2C(=O)/C(=C/c3ccncc3)SC2=S)cc1 | 30.6%
Cc1cccc(C)c1NC(=S)N/N=C/c1ccccc1C(=O)O | -4.4%
COC(=O)C1=C(C)N(Cc2ccco2)C(=O)N[C@H]1c1cccc(C(F)(F)F)c1 | 43.0%
O=C1CCN(S(=O)(=O)c2ccccc2)CCN1CCOCc1cccc(F)c1 | 7.0%
O=C(N/N=C/c1ccncc1)c1cc([N+](=O)[O-])cc([N+](=O)[O-])c1O | 31.3%
NC(=O)C1CCN(C(=O)c2ccco2)CC1 | -10.3%
O=C(C1CCC1)N1CCc2cc(S(=O)(=O)Nc3ccc4c(c3)OCO4)ccc21 | 91.9%
N#CCc1nn2c3c(cnc2c1C#N)C(=O)CCC3 | 54.3%
O=[N+]([O-])c1cccc(COc2ncnc3cc([N+](=O)[O-])ccc23)c1 | 57.8%
Cc1ccc(C(=O)O/N=C(\N)c2nonc2N)cc1 | 12.6µM*
COc1ccc(/C=N/Nc2nccnc2Cl)cc1 | 12.6µM*
CCOC(=O)c1c(N2C(=O)CC(Sc3ccccc3C(=O)O)C2=O)sc2c1CCCC2 (centres undefined) | 60.6%
Cc1ccc(OCc2nnc(SC(C)C(=O)O)n2-c2ccccc2)cc1 (centres undefined) | 42.4%
Cc1cc(O)ccc1NS(=O)(=O)c1ccc2c3c(cccc13)C(=O)N2 | 59.0%
O=C(c1ccc2c3n(nc2c1)-c1ccccc1CO3)N1CCOCC1 | 14.1µM*
O=C(N/N=C/c1ccc([N+](=O)[O-])o1)c1ccccc1NS(=O)(=O)c1cccs1 | 0.4%
O=[N+]([O-])c1ccc(-n2nnnc2-c2ccccc2)cc1 | 30.6%
CCN(C(=O)CSc1cc(C)c2cccc(C)c2n1)C1CCS(=O)(=O)C1 (centres undefined) | 130.4%
Clc1nccnc1N/N=C/c1ccc(Br)cc1 | 14.1µM*
COc1ccccc1-c1nc(-c2ccccn2)no1 | 7.94µM*
Cc1nn(C)c(Sc2ccccc2N)c1[N+](=O)[O-] | 91.9%
O=S(=O)(c1cccs1)N1CN(C2CCCCC2)c2nc3ccccc3nc21 | -0.8%
SMILES | PKM2 inhibitor
O=C(NCCN1C(=O)S/C(=C\c2cccnc2)C1=O)C1=NN(c2ccccc2)C(=O)CC1 | 30.1%
COc1ccc(-c2nn(-c3ccccc3)cc2/C=N/NS(=O)(=O)c2ccccc2)cc1 | 0.7%
Cc1nc(SCC(=O)c2ccccc2)c(C#N)c(-c2ccco2)c1C(=O)NCc1ccco1 | 76.4%
Cn1ncc(Cl)c1C(=O)N1CCC(Cc2ccccc2)CC1 | 60.2%
Brc1ccc(-c2nc(-c3ccccn3)no2)o1 | 17.8µM*
COc1cccc(/C=N/Nc2nccnc2Cl)c1O | 14.1µM*
O=C(O)C1Nc2c(O)cc(Cl)c([N+](=O)[O-])c2C2C=CCC12 (centres undefined) | 21.8%
COc1ccc(CCN2CC(C(=O)N(C)Cc3c(C)n[nH]c3C)CCC2=O)cc1 (centres undefined) | 44.2%
Fc1ccc(-n2ncc3c(SCc4cccnc4)ncnc32)cc1 | 40.4%
O=C(N/N=C/c1ccc(F)cc1)c1cc(-c2ccco2)nc2ccccc12 | 73.8%
O=C1/C(=C/Nc2ccc3c(c2)OCO3)CCc2ccccc21 | 25.1µM*
CCN1/C(=C/c2ccc3cc(C)ccc3[n+]2CC)Sc2ccccc21 | 4.47µM*
CCOC(=O)C1(Cc2ccc(OC)cc2)CCN(C(=O)c2cncs2)CC1 | -2.8%
O=C(c1ccc(Cl)c(S(=O)(=O)N2CCCCCC2)c1)N1CCOCC1 | 39.2%
COc1cc2cc(C)c(SCC(=O)N3CCN(C(=O)c4ccco4)CC3)nc2cc1OC | 90.6%
CC(=O)c1ccc(S(=O)(=O)N2CCN(C(=O)CSc3ccc(C)c(C)c3)CC2)cc1 | 56.3%
CS(=O)(=O)Nc1ccc(C2=NN(C(=O)c3ccco3)C(c3ccccc3F)C2)cc1 (centres undefined) | 118.5%
Cn1cccc1CC(=O)N/N=C/C=C/c1ccco1 | 48.2%
O=C(O)c1cc(N2CCOCC2)nc2ccccc12 | 30.9%
Cc1cc(C)nc(N2CCN(S(=O)(=O)c3ccc(F)cc3)CC2)n1 | 41.4%
CCN(CC)c1ccc(/C=N/NC(=O)c2ccoc2C)cc1 | 28.2µM*
C=CCN1CCc2c(cc(O)c(O)c2Cl)C(c2cccc(C)c2)C1 (centres undefined) | 33.1%
O=c1ccc2cc(S(=O)(=O)NCc3ccccc3)ccc2[nH]1 | 51.7%
O=C(Nc1ccccc1C(=O)N/N=C/c1ccncc1)c1ccccc1 | 14.1µM*
CC1=C(C#N)C(=O)N(C2CCS(=O)(=O)C2)C(=O)/C1=C\c1ccc(C)o1 (centres undefined) | 49.4%
Cc1n[nH]c(=O)c2c(NC(=O)CSc3nc4ccccc4c(=O)n3CCCO)oc(C)c12 | 50.0%
Cc1ccc(C(=O)O/N=C(\N)c2ccccn2)cc1 | 5.62µM*
O=C1c2ccccc2C(=O)N1Cc1ccc2c(c1)OCO2 | 43.6%
